# Sampled rows, rich in hits. Any-hit rate of the full collection: about 21%.
# D3 antag – D3 dopamine receptor (human) antagonism; max response, negative = inhibition, %; D3R cells, DiscoveRx beta-arrestin luminescence, antagonist mode; active compounds read low; 2.5% of 360,000 active; AID 652054; P35462; in the data active = max response below about -50%; inconclusive = no clear call, values can overlap the other calls; note: % is set by controls: 0 for no effect and ±100 for the full control effect
# Target sequence (P35462 whole entry, looked up): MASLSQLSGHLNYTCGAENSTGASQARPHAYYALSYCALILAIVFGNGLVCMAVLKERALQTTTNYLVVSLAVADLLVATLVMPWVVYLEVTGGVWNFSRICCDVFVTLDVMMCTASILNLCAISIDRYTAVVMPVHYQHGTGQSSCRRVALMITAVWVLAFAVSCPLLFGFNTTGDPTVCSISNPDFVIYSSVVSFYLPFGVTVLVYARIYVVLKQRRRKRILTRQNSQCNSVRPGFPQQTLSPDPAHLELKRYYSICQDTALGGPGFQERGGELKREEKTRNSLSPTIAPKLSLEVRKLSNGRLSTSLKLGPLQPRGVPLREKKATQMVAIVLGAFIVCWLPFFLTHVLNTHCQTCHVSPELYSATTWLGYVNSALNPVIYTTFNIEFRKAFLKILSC
#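 Cells plated overnight at 1500 cells/well, then exposed to library compounds with dopamine controls for 90 minutes at 37 degrees C. DiscoveRx reagent added for 30–60 minutes at room temperature; luminescence read, quantitative HTS format.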
# IL-1B inflam inh – inhibitors of inflammasome signaling (IL-1 beta secretion); 4.7% of 360,000 active; activity change, % at 57.5 µM; THP-1 LPS/ATP IL-1B secretion, AlphaLISA, 16 h; active compounds read low; AID 743279; in the data active = activity change below about -50%; inconclusive = mostly about -30% to -49%; note: % is set by controls: 0 for no effect and ±100 for the full control effect
#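 THP-1 cells pretreated 1 hr with compounds (up to 57.5 uM final), then stimulated with LPS (250 ng/mL final) plus ATP (1.25 mM final); secreted IL-1B measured by AlphaLISA after 16 hr, decreased signal indicating inhibition.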
# DT40 TDP1 no CPT – qHTS for Inhibitors of human tyrosyl-DNA phosphodiesterase 1 (TDP1): qHTS in cells in absence of CPT; DT40 Tdp1-/- hTDP1 cells, no CPT, ATP luminescence, 48 h; Potency, µM (highest dose often 46.2 µM), inactives show top-dose activity change, negative = growth inhibition, hits mostly inhibitors; 15% of 420,000 active; AID 686978, 2013; note: potency is the fitted concentration of half-maximal effect; % is set by controls: 0 for no effect and ±100 for the full control effect; nearly all actives have a fitted effect of over 55% in size
#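 Seeded 400 DT40-hTDP1 cells/well (vehicle DMSO, no 20 nM CPT); pinned compounds; ≥48 hr at 37 °C; CellTiter-Glo luminescence as viability measure.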
# DT40 TDP1 CPT – DT40-hTDP1 cell growth loss with CPT | chicken DT40 Tdp1-/-;hTDP1 cells + 20 nM CPT, ATP luminescence, 48 h | Potency, µM (top dose mostly 46.2 µM), for inactives: top-dose activity change, negative = growth inhibition, usual class: inhibitors | AID 686979 | 12% of 420,000 active; note: potency is the fitted concentration of half-maximal effect; % is set by controls: 0 for no effect and ±100 for the full control effect; nearly all actives have a fitted effect of over 55% in size
#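 Cell growth measured by CellTiter-Glo luminescence after a minimum 48 h, 37 C compound exposure with 20 nM CPT in Tdp1-knockout DT40 cells stably expressing hTDP1, seeded 400/well; qHTS titration format.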
# D3 ag – agonists of human D3 dopamine receptor; AID 652048; P35462; D3R DiscoveRx beta-arrestin cells, luminescence, 90 min; 0.58% of 410,000 active; max activation, %; in the data active = max activation above about 30%; note: 0% is about no effect
#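 Cells at 1500/well, incubated overnight, then treated with pinned compounds (dopamine as control) for 90 min at 37 degrees C. DiscoveRx reagent added for 30 - 60 minutes at room temperature; luminescence read.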
# ClpP mod – qHTS Assay for Activators of ClpP; ATP-dependent Clp protease proteolytic subunit (Bacillus subtilis (strain 168)), P80244; purified B. subtilis ClpP, FRET peptide cleavage, 20 min; Potency, µM (titrated, usually from 57.5 µM), for the others: top-dose activity change, negative = active; 1.9% of 340,000 active; active = well fitted falling curve with a large enough effect; inconclusive = small, poorly fitted or top-dose-only effect; inactive = no such curve, though single readings can be large or run the other way; note: potency is the fitted concentration of half-maximal effect; the source files actives as falling curves though it sought activators and does not explain the sign; nearly all actives have a fitted effect of over 65% in size
#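 ClpP 10 microg/mL final, pH 8 Tris/KCl buffer with BSA, glycerol, Tween-20; compound pinned in; FRET-FV substrate; RT 20 min; Ex320/Em430; ΔFRET vs ADEP 5.8 microM, DMSO, no enzyme.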
# Active calls of the source: *; ? = inconclusive; nt = no result shown. Unless noted, calls come from the whole dose curve; as a rule, active = well fitted inhibition curve with a large enough effect; inconclusive = small, poorly fitted or top-dose-only effect; inactive = flat fitted curve, though single readings scatter.
SMILES,D3 antag,IL-1B inflam inh,DT40 TDP1 no CPT,DT40 TDP1 CPT,D3 ag,ClpP mod
COc1cccc(NC(=O)c2oc3ccccc3c2NC(=O)c2ccccc2C)c1,nt,nt,?,10µM*,1,4%
COc1ccc(C(CNC(=O)c2oc3ccccc3c2C)N2CCCC2)cc1 (stereo unspecified),?,-13,?,21µM*,-18,-2%
Clc1ccc(N2O[C@H]3C=C[C@@H]2C3)nc1,-20,?,?,21µM*,-2,-15%
Nc1cccc(S(=O)(=O)N2CCOCC2)c1,nt,nt,17%,1%,nt,0%
CCN1CCCC1CNC(=O)CCNC(=O)c1cc(OC)c(OC)c(OC)c1 (stereo unspecified),18,2,0%,2%,7,-3%
CC(Nc1ncnc2sccc12)c1ccccc1 (stereo unspecified),50,-8,0.92µM*,2.6µM*,14,-2%
Cn1c(=O)c2c(nc(CN3CCCCC3)n2CCCc2ccccc2)n(C)c1=O,7,12,?,?,-1,0%
CN(C)S(=O)(=O)c1ccc(S(=O)(=O)N(CC(=O)Nc2ccccc2)Cc2ccco2)cc1,-8,11,-25%,-22%,1,1%
CC1=C(C(=O)N2CCOCC2)CC(CC(=O)NC(c2ccccc2)c2ccccc2)C(=O)N1CCC1=CCCCC1 (stereo unspecified),0,-19,?,?,-15,-1%
CN(CCOc1ccc(Cl)cc1)C(=O)c1cc(S(=O)(=O)N2CCOCC2)ccc1N1CCCC1,4,-22,21µM*,16µM*,-1,-2%
O=C(N/N=C/c1ccccn1)c1cc(-c2cccc3ccccc23)n[nH]1,-7,0,-27%,?,1,-2%
Cc1nc(SCc2ccccc2Cl)c(C#N)c(C)c1C,nt,nt,?,-21%,0,2%
CCCCN(Cc1ccccc1)C(=O)c1oc(=O)c2ccccc2c1-c1ccc(C)cc1,nt,nt,?,21µM*,3,1%
COC(=O)C1CCN(C2=C(NS(=O)(=O)c3ccc(Cl)cc3)C(=O)c3ccccc3C2=O)CC1,-15,0,-17%,?,-6,0%
CN1C/C(=C/c2ccccc2[N+](=O)[O-])C(=O)/C(=C\c2ccccc2[N+](=O)[O-])C1,-90*,-98*,0.92µM*,0.52µM*,-27,1%
C/C(=N\NC(N)=O)c1c(F)cccc1F,4,4,-8%,15%,-3,32µM*
Cc1ccc(F)cc1-c1nc(NCC2CC2)nc2ccsc12,0,-18,?,?,3,4%
CC(C)C[C@H]1CN=C(Nc2ccccc2)N1CCC(C)c1ccccc1 (stereo partly specified),0,?,?,?,-47,0%
S=c1nc2ccccc2c2nc(-c3ccccc3)[nH]n12,-7,26,9.2µM*,21µM*,-4,-2%
COc1ccc(OC)c(NC(=O)NNC(=O)COc2ccc([N+](=O)[O-])cc2)c1,-16,5,-5%,4%,-17,-8%
CC(=O)Nc1ccccc1-c1nc2ccc(C(=O)N3CCN(c4cc(C)ccc4C)CC3)cc2[nH]c1=O,0,-4,15µM*,?,2,-7%
Cc1cccc(-c2cc3nc(-c4ccccc4)cc(=O)n3[nH]2)c1,2,1,23µM*,23µM*,-20,nt
c1csc(-c2ncc3ccccn23)c1,3,-6,-23%,11%,-3,32µM*
Cc1ccccc1NC(=O)c1sc2nc3c(c(-c4ccco4)c2c1N)CCCC3,-29,?,?,16µM*,-2,-2%
CC(C)c1ccc(/C=N/n2cnnc2)cc1,6,11,-21%,2%,2,nt
Cc1cccc(C(=O)Nc2ccc(S(=O)(=O)N(Cc3ccccc3)c3ccccc3)cc2)c1,nt,nt,10µM*,?,-17,?
COc1cccc(-c2csc(NC(=O)C3CC3)n2)c1,2,10,6.5µM*,5.2µM*,6,0%

# Screens: PubChem, National Center for Advancing Translational Sciences (NCATS)
